Test results reported in PubChem BioAssay (NCI).
This is part of a sample that, as a whole, favours compounds with a hit. Of some 83,000 tested, about 20% had one in any assay.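 The test compound was applied at a single concentration to cells in 96-well plates for 48 hours, and percent growth was recorded.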 Activity calls are given as the source filed them. Rule for the calls: active = growth percent below 10; inactive = the rest.

Tests used:
Assay in all cases: NCI-60 one-dose screen, 48 h (100 = growth as untreated, 0 = no growth, -100 = all killed)
Settings in all cases: 10 µM unless noted
HCT-15 colon = tested on: HCT-15 colon
HT29 colon = tested on: HT29 colon
SNB-75 CNS = tested on: SNB-75 CNS
SNB-19 CNS = tested on: SNB-19 CNS
U251 CNS = tested on: U251 CNS
PC-3 prostate = tested on: PC-3 prostate
SK-MEL-5 melanoma = tested on: SK-MEL-5 melanoma
UACC-62 melanoma = tested on: UACC-62 melanoma
LOX IMVI melanoma = tested on: LOX IMVI melanoma
SK-MEL-28 melanoma = tested on: SK-MEL-28 melanoma

Measured: growth

CNC(=O)c1cc(Oc2ccc(NC(=O)c3nc(S(C)(=O)=O)n(C)c3-c3ccc(F)cc3)cc2)ccn1
inactive: HCT-15 colon 57.8% | HT29 colon 71.9% | SNB-75 CNS 43% | SNB-19 CNS 85% | U251 CNS 76.1% | PC-3 prostate 64.1% | SK-MEL-5 melanoma 73.8% | UACC-62 melanoma 62% | LOX IMVI melanoma 62.4% | SK-MEL-28 melanoma 95.7%

COc1ccc2c(c1)CCCC21C(=O)Nc2ccccc21 (stereo not given)
inactive: HCT-15 colon 97.2% | HT29 colon 87.4% | SNB-75 CNS 101% | SNB-19 CNS 105% | U251 CNS 99.3% | PC-3 prostate 104% | SK-MEL-5 melanoma 103% | UACC-62 melanoma 106% | LOX IMVI melanoma 98% | SK-MEL-28 melanoma 111%

c1ccc2c(c1)cnc1ccccc12
inactive: HCT-15 colon 98.4% | HT29 colon 94.6% | SNB-75 CNS 93.6% | SNB-19 CNS 99.2% | U251 CNS 109% | PC-3 prostate 102% | SK-MEL-5 melanoma 98.5% | UACC-62 melanoma 98.9% | LOX IMVI melanoma 104% | SK-MEL-28 melanoma 118%

C/C(=N\OC(=O)Nc1cccc(Cl)c1)c1ccccc1
inactive: HCT-15 colon 94.2% | HT29 colon 94.4% | SNB-75 CNS 80.4% | SNB-19 CNS 106% | U251 CNS 93.5% | PC-3 prostate 94% | SK-MEL-5 melanoma 94.8% | UACC-62 melanoma 93.7% | LOX IMVI melanoma 110% | SK-MEL-28 melanoma 95.2%

COc1cc(C2=NOC(c3cc(OC)c(OC)c(OC)c3)C2)ccc1OCCCCOc1cc2c(cc1OC)C(=O)N1CCC[C@H]1C=N2 (stereo not given in full)
active: HCT-15 colon 4.27% | HT29 colon -12.3% | SNB-75 CNS -87.7% | SNB-19 CNS -9.51% | U251 CNS -9.51% | PC-3 prostate -2.09% | SK-MEL-5 melanoma -85.3% | UACC-62 melanoma -76.6% | LOX IMVI melanoma -68.6% | SK-MEL-28 melanoma -66.1%

c1ccc(C(Nc2ccccn2)(c2ccccc2)c2ccccc2)cc1
inactive: HCT-15 colon 74.1% | HT29 colon 69.9% | SNB-75 CNS 74.8% | SNB-19 CNS 77.5% | U251 CNS 84.3% | PC-3 prostate 39.1% | SK-MEL-5 melanoma 70.3% | UACC-62 melanoma 59.3% | LOX IMVI melanoma 100% | SK-MEL-28 melanoma 98.5%

Cc1[nH]n(C(=O)c2ccncc2)c(=O)c1N=Nc1ccc(O)c(C(=O)O)c1
inactive: HCT-15 colon 112% | HT29 colon 115% | SNB-75 CNS 89.9% | SNB-19 CNS 116% | U251 CNS 119% | PC-3 prostate 102% | SK-MEL-5 melanoma 106% | UACC-62 melanoma 96.2% | LOX IMVI melanoma 75.7% | SK-MEL-28 melanoma 109%

COc1cccc(NC(=O)c2c(-c3ccccc3)c(-c3ccccc3)n[nH]c2=O)c1
inactive: HCT-15 colon 97.6% | HT29 colon 101% | SNB-75 CNS 77.9% | SNB-19 CNS 93.4% | U251 CNS 101% | PC-3 prostate 94.6% | SK-MEL-5 melanoma 99.4% | UACC-62 melanoma 92.9% | LOX IMVI melanoma 96.3% | SK-MEL-28 melanoma 102%

CNCCCNc1ccnc2cc(Cl)ccc12
active: HCT-15 colon 6.57% | HT29 colon -33.1% | SNB-75 CNS -52.8% | SNB-19 CNS -1.63% | U251 CNS 0.589% | PC-3 prostate 1.91% | SK-MEL-5 melanoma -96.1% | UACC-62 melanoma -75.2% | LOX IMVI melanoma -49.8% | SK-MEL-28 melanoma -96.3%

Cn1nc(C(F)(F)F)cc1-c1cc(Cl)c(OCc2ccc(Cl)cc2)c(-c2ccc(Cl)c(C(F)(F)F)c2)c1O
inactive: SNB-19 CNS 17.4% | LOX IMVI melanoma 12.4% | SK-MEL-28 melanoma 13.7%
active: HCT-15 colon 6.63% | HT29 colon 5.38% | SNB-75 CNS -8.74% | U251 CNS 8.94% | PC-3 prostate 7.86% | SK-MEL-5 melanoma -53.3% | UACC-62 melanoma 4.43%

Fc1cc(-c2nnc3sc(-c4ccc(Cl)cc4)nn23)c(Cl)cc1Cl
inactive: HCT-15 colon 96.5% | HT29 colon 90.6% | SNB-75 CNS 75.5% | SNB-19 CNS 96.6% | U251 CNS 91.7% | PC-3 prostate 102% | SK-MEL-5 melanoma 85.6% | UACC-62 melanoma 90.4% | LOX IMVI melanoma 91.7% | SK-MEL-28 melanoma 84.4%

C=C(CN1CC=CCC1)[C@@H]1CC[C@]2(C(=O)OC)CC[C@]3(C)[C@H](CC[C@@H]4[C@@]5(C)CC[C@H](OC(C)=O)C(C)(C)[C@@H]5CC[C@]43C)[C@@H]12
inactive: HCT-15 colon 105% | HT29 colon 75.3% | SNB-75 CNS 88.4% | SNB-19 CNS 86% | U251 CNS 83.2% | PC-3 prostate 61.4% | SK-MEL-5 melanoma 90.3% | UACC-62 melanoma 80.7% | LOX IMVI melanoma 99.7% | SK-MEL-28 melanoma 94.9%

CCCNC(=S)N/N=C(\C)c1ccccn1
inactive: HCT-15 colon 28.5% | HT29 colon 37.2% | SNB-75 CNS 74.2% | SNB-19 CNS 38.4% | U251 CNS 21.7% | PC-3 prostate 26.7% | SK-MEL-5 melanoma 22.4% | UACC-62 melanoma 11.1% | SK-MEL-28 melanoma 52.4%
active: LOX IMVI melanoma 9.29%

CCc1oc2ccccc2c1C(=O)c1cc(I)c(O)c(I)c1
inactive: HCT-15 colon 33.2% | HT29 colon 98.5% | SNB-75 CNS 31.9% | SNB-19 CNS 54.2% | U251 CNS 29.1% | PC-3 prostate 74.9% | SK-MEL-5 melanoma 32.2% | UACC-62 melanoma 45.6% | LOX IMVI melanoma 51.4% | SK-MEL-28 melanoma 62.4%

CCOC(=O)C1=C(C)NC(SCc2nnc(-c3ccc(Cl)cc3)o2)=NC1c1ccc(Br)cc1 (stereo not given)
inactive: HCT-15 colon 65.1% | HT29 colon 78.7% | SNB-75 CNS 67.7% | SNB-19 CNS 72% | U251 CNS 65.7% | PC-3 prostate 48.8% | SK-MEL-5 melanoma 51.4% | UACC-62 melanoma 55.3% | LOX IMVI melanoma 75% | SK-MEL-28 melanoma 81.3%

CN(C)c1ccc(C(c2ccccc2)c2ccc(N(C)C)cc2)cc1
inactive: HCT-15 colon 99.7% | HT29 colon 90.4% | SNB-75 CNS 108% | SNB-19 CNS 96.9% | U251 CNS 77.7% | PC-3 prostate 90.7% | SK-MEL-5 melanoma 106% | UACC-62 melanoma 98.3% | LOX IMVI melanoma 90% | SK-MEL-28 melanoma 107%

COc1ccc(-c2nc(-c3ccccc3OCc3ccccc3OC)nc(C)c2C(C)=O)cc1
inactive: HCT-15 colon 78.9% | HT29 colon 56.9% | SNB-75 CNS 83.8% | SNB-19 CNS 93.7% | U251 CNS 90.2% | PC-3 prostate 56.8% | SK-MEL-5 melanoma 91.3% | UACC-62 melanoma 54.7% | LOX IMVI melanoma 98.7% | SK-MEL-28 melanoma 101%

O=C(Nc1ccccc1Cl)Oc1ccc2ccccc2c1
inactive: HCT-15 colon 99.2% | HT29 colon 98.9% | SNB-75 CNS 83.7% | SNB-19 CNS 98.3% | U251 CNS 103% | PC-3 prostate 102% | SK-MEL-5 melanoma 110% | UACC-62 melanoma 91.8% | LOX IMVI melanoma 95.1% | SK-MEL-28 melanoma 106%

CC1(C)C2CCC(O)(C(=O)O)C1C2 (stereo not given)
inactive: HCT-15 colon 114% | HT29 colon 110% | SNB-75 CNS 83.4% | SNB-19 CNS 102% | U251 CNS 113% | PC-3 prostate 94.9% | SK-MEL-5 melanoma 107% | UACC-62 melanoma 91% | LOX IMVI melanoma 110% | SK-MEL-28 melanoma 102%

CC(C)N1CCN(c2ccncc2S(=O)(=O)N2CCN(C)CC2)CC1
inactive: HCT-15 colon 97.6% | HT29 colon 102% | SNB-75 CNS 80.6% | SNB-19 CNS 98.7% | U251 CNS 98.8% | PC-3 prostate 114% | SK-MEL-5 melanoma 100% | UACC-62 melanoma 108% | LOX IMVI melanoma 97.4% | SK-MEL-28 melanoma 114%

CCCCc1n(Cc2ccc3ccccc3n2)cc[n+]1Cc1ccc2ccccc2n1
active: HT29 colon 5.9% | SK-MEL-5 melanoma -76.3% | UACC-62 melanoma -6.58% | LOX IMVI melanoma -22.2%
inactive: HCT-15 colon 87.8% | SNB-75 CNS 17.5% | SNB-19 CNS 10.4% | U251 CNS 11.6% | PC-3 prostate 16.2% | SK-MEL-28 melanoma 16.1%

COc1ccccc1/C=N\NC(=S)Nc1ccc(F)cc1
inactive: HCT-15 colon 50.8% | HT29 colon 46.9% | SNB-75 CNS 84.4% | SNB-19 CNS 89.1% | U251 CNS 62% | PC-3 prostate 83% | SK-MEL-5 melanoma 85.1% | UACC-62 melanoma 58.9% | LOX IMVI melanoma 78.4% | SK-MEL-28 melanoma 78.3%

CCOc1cccc(/C=N/NC(=O)c2ccc(Nc3ccnc(C(F)(F)F)c3)cc2)c1O
inactive: HCT-15 colon 19.1% | HT29 colon 49.3% | SNB-75 CNS 20.6% | SNB-19 CNS 20% | U251 CNS 15.9% | PC-3 prostate 50.8% | SK-MEL-28 melanoma 19.2%
active: SK-MEL-5 melanoma -54.3% | UACC-62 melanoma -6.19% | LOX IMVI melanoma 2.5%

CSCCC1NC(=O)C(C(C)=Nc2ccccc2)=C1O (stereo not given)
inactive: HCT-15 colon 117% | HT29 colon 108% | SNB-75 CNS 88.6% | SNB-19 CNS 116% | U251 CNS 111% | PC-3 prostate 92.7% | SK-MEL-5 melanoma 112% | UACC-62 melanoma 101% | LOX IMVI melanoma 105% | SK-MEL-28 melanoma 110%

O=C(NC1CC1)c1ccc(-c2nc3ccc4[nH]ncc4c3c3c2CCCC3)cc1
active: SNB-75 CNS -5.58%
inactive: HCT-15 colon 29% | HT29 colon 35.2% | SNB-19 CNS 65.3% | U251 CNS 34.5% | PC-3 prostate 43.1% | SK-MEL-5 melanoma 55.2% | UACC-62 melanoma 28.8% | LOX IMVI melanoma 38.7% | SK-MEL-28 melanoma 47.4%

CC(C)CC(NC(=O)C(CCCN=C(N)N)NC(=O)OCc1ccccc1)C(=O)NC(CNC(=O)/C=C/c1ccccc1)C(C)C (stereo not given)
inactive: HCT-15 colon 96.5% | HT29 colon 109% | SNB-75 CNS 84.5% | SNB-19 CNS 99.9% | U251 CNS 106% | PC-3 prostate 89.2% | SK-MEL-5 melanoma 106% | UACC-62 melanoma 102% | LOX IMVI melanoma 94.8% | SK-MEL-28 melanoma 93.5%

CC(C)(C)NC(=O)C(OC(=O)C1CCc2cc(F)ccc2O1)c1ccccc1Cl (stereo not given)
inactive: HCT-15 colon 98.7% | HT29 colon 103% | SNB-75 CNS 83.3% | SNB-19 CNS 97.1% | U251 CNS 102% | PC-3 prostate 92.4% | SK-MEL-5 melanoma 94.5% | UACC-62 melanoma 87.6% | LOX IMVI melanoma 102% | SK-MEL-28 melanoma 108%

CC(=O)c1cc(C(=O)c2ccc3c(c2)Sc2ccccc2N3)c2c(C)cccn12
active: SK-MEL-5 melanoma 8.21%
inactive: HCT-15 colon 15.8% | HT29 colon 12% | SNB-75 CNS 24.3% | SNB-19 CNS 33.8% | U251 CNS 13.6% | PC-3 prostate 26.8% | UACC-62 melanoma 26.3% | LOX IMVI melanoma 14.1% | SK-MEL-28 melanoma 62.5%
